Laboratory results as given in PubChem BioAssay.

test: adipocyte viability effects, profiling panel, cell-based, 3T3-L1 adipocytes, calcein-AM fluorescence, 48 h, basal (AID 1163); conditions: 3T3-L1 adipocytes viability, higher = more signal; further: test concentration not given here

| SMILES | z-score |
| --- | --- |
| CO[C@H]1O[C@H](CO)[C@@H](OC(=O)Nc2ccc(C(F)(F)F)cc2)[C@H](OC(=O)Nc2ccc3c(c2)OCO3)[C@@H]1OC(=O)Nc1ccc2c(c1)OCO2 | 0.102 |
| COCCOC(=O)N1C(=O)[C@@]2(c3cc(C#Cc4ccc(OC)cc4)ccc31)[C@H](c1ccc(O)cc1)N1[C@H](c3ccccc3)[C@H](c3ccccc3)OC(=O)[C@H]1[C@@H]2C(=O)N1CCc2cc(OC)c(OC)cc2C1 | 1.22 |
| CCC(CC)C(O)C1C=CC2C(=O)NC(=O)C2N1Nc1ccccn1 (stereo not given) | -0.883 |
| CN1C(=O)C2C=CC(C(O)C3CC=CCC3)N(N(c3ccccc3)c3ccccc3)C2C1=O (stereo not given) | -1.9 |
| COc1cc2c(cc1OC)CN(C(=O)[C@H]1[C@@H]3C(=O)O[C@@H](c4ccccc4)[C@@H](c4ccccc4)N3[C@@H](c3ccc(O)cc3)[C@]13C(=O)Nc1ccc(C#CCCO)cc13)CC2 | 1.04 |
| CCN(CC)c1ccc(N2CC=CC34O[C@@H]5C=CCCOC(=O)C5[C@H]3C(=O)N(CCCCCCO)[C@@H]4C2=O)cc1 (stereo not given in full) | 1.45 |
| Cc1ccc(S[C@]2(C(=O)O)CC(=O)N(C(C)C)[C@@H]2c2ccc(CO)cc2I)cc1 | 0.827 |
| C=CCNC(=O)[C@H]1[C@@H]2C(=O)O[C@@H](c3ccccc3)[C@@H](c3ccccc3)N2[C@@H](c2ccccc2OCCO)[C@]12C(=O)Nc1ccc(C#CCCO)cc12 | 1.04 |
| C=C(CC1([C@@H](NP(=O)(c2ccccc2)c2ccccc2)[C@H]2C[C@@H]2CCCC)CC1)c1ccccc1 | -0.523 |
| O=C1C[C@@](C(=O)NCCN2CCOCC2)(c2ccc([N+](=O)[O-])cc2)[C@@H](c2ccc(CO)cc2)N1CC12CC3CC(CC(C3)C1)C2 | 0.0433 |
| CC(C)[Si](C#Cc1ccc(Oc2ccccc2)cc1)(O[Si](C#Cc1ccc(Oc2ccccc2)cc1)(C(C)C)C(C)C)C(C)C | 0.587 |
| O=C(NCCO)C1=C[C@H](Oc2ccccc2I)[C@@H](O)[C@H](N(Cc2ccco2)C(=O)Cc2ccccc2)C1 | 1.31 |
| COc1ccc(C#Cc2ccc3c(c2)[C@]2(C(=O)N3)[C@H](C(=O)Nc3nc4ccccc4s3)[C@H]3C(=O)O[C@H](c4ccccc4)[C@H](c4ccccc4)N3[C@@H]2c2ccc(O)cc2)cc1 | 0.341 |
| C=CCOC(=O)[C@H]1[C@@H]2C(=O)O[C@@H](c3ccccc3)[C@@H](c3ccccc3)N2[C@@H](c2ccc(OCCOC(=O)[C@@H]3C[C@@H]4C(=O)N[C@@H](CCCCNC(C)=O)C(=O)N4[C@@H]3c3ccc(O)cc3)cc2)[C@]12C(=O)Nc1ccccc12 | 1.85 |
| COC(=O)[C@H](Cc1ccccc1)N[C@@H](/C=C/C1CC1)[C@H](O)Cc1ccccc1 | -0.0648 |
| CC(C)N1C(=O)[C@@]2(Cc3ccccc31)c1ccccc1C(=O)N(Cc1ccccc1Cl)[C@H]2c1ccc(CO)cc1 | -0.24 |
| COC(=O)c1c(CC[C@@H](CO)NC(=O)NCCn2cc(C3(O)CCCC3)nn2)oc(C(C)=O)c1C(=O)OC | 0.154 |
| Cc1ccc(S[C@]2(C(=O)NCCCN(C)C)CC(=O)N(Cc3cc(C(F)(F)F)cc(C(F)(F)F)c3)[C@@H]2c2ccc(CO)cc2)cc1 | 0.374 |

| SMILES | z-score |
| --- | --- |
| CCOC(=O)C1=C[C@@H](C(C)(C)C)N(S(=O)(=O)c2ccc(C)cc2)[C@H]1c1ccc(F)cc1 | 0.131 |
| COc1cc2c(cc1OC)CN(C(=O)[C@H]1[C@@H]3C(=O)O[C@@H](c4ccccc4)[C@@H](c4ccccc4)N3[C@@H](c3ccc(O)cc3)[C@]13C(=O)Nc1ccccc13)CC2 | -0.843 |
| COC(=O)C(CC#Cc1ccc2c(c1)[C@]1(C(=O)N2)[C@H](c2ccc(OCCO)cc2)N2[C@H](c3ccccc3)[C@H](c3ccccc3)OC(=O)[C@H]2[C@@H]1C(=O)Nc1nc2ccccc2s1)C(=O)OC | 0.368 |
| COCCOC(=O)N1C(=O)[C@@]2(c3cc(C#CCCO)ccc31)[C@H](C(=O)N1CCCCCCC1)[C@H]1C(=O)O[C@H](c3ccccc3)[C@H](c3ccccc3)N1[C@@H]2c1ccc(OCCO)cc1 | 1.74 |
| C[N+](C)(C)CCCCCCNC(=O)[C@@H]1C[C@@H]2C(=O)N[C@@H](Cc3ccccc3)C(=O)N2[C@@H]1c1cccc(OCCO)c1 | 0.0098 |
| CC(=O)n1cc(C(O)C2C=CC3C(=O)N(c4ccccc4)C(=O)C3N2Nc2ccc([N+](=O)[O-])cc2)c2ccccc21 (stereo not given) | -0.479 |
| COC(=O)[C@]1(CCC(=O)OC(C)(C)C)N=C(c2ccc(OCCCO)cc2)O[C@@H]1c1ccccc1CN=[N+]=[N-] | -0.354 |
| CC1CC/C=C\[C@H]2OC34C=CCN(Cc5ccccc5)C(=O)[C@H]3N(CCCO)C(=O)[C@@H]4C2C(=O)O1 (stereo not given in full) | 0.324 |
| C=CC(=C)[C@H]1Oc2ccccc2S(=O)(=O)N2CCC[C@@H]12 | 0.0997 |
| COCCOC(=O)N1C(=O)[C@@]2(c3cc(C#CC4(O)CCCCCC4)ccc31)[C@H](c1ccc(OCCO)cc1)N1[C@H](c3ccccc3)[C@H](c3ccccc3)OC(=O)[C@H]1[C@@H]2C(=O)N1CCN(c2ncccn2)CC1 | -0.507 |
| COc1ccc(CCNC(=O)[C@@]2(C)c3ccccc3C(=O)N(C(C)C)[C@H]2c2ccc(CO)cc2)cc1 | -0.103 |
| CC1(C)C2C=C(C(O)C3C=CC4C(=O)NC(=O)C4N3Nc3ccc(Cl)cc3Cl)C[C@@H]1C2 (stereo not given in full) | -0.88 |
| O=C1N(Cc2ccccc2)c2ccccc2[C@@H]2OC(c3ccc(OCCCO)cc3)=N[C@]12CCS(=O)(=O)c1ccccc1 | 0.0205 |
| COc1cc(COC(C)=O)ccc1OC(C)=O | 0.223 |
| O=C(OCc1ccccc1)C1=CCC2c3[nH]c4ccccc4c3C(=O)C1N2S(=O)(=O)c1ccccc1[N+](=O)[O-] (stereo not given) | -0.816 |
| O=C(NC1CC1)[C@@H]1c2ccccc2C(=O)N(Cc2ccccc2Cl)[C@H]1c1ccc(CO)cc1 | 1.4 |
| C[N+](C)(C)CCCCNC(=O)[C@H]1C[C@H]2C(=O)N3CCC[C@H]3C(=O)N2[C@H]1c1cccc(OCCO)c1 | -0.682 |
